The nature of assay [1]: qHTS assay to identify small molecule agonists of the endoplasmic reticulum stress response signaling pathway (AID 1159516; active means well fitted activation curve with a large enough effect in the signal ratio in the repeat runs, not every such curve was filed as active; the % refers to the signal ratio; further: on the % scale 0 is the no-effect control and ±100 the full control effect). In a few lines: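 Fluorescence at 460 and 530 nm (405 nm excitation) reports beta-lactamase from an ER stress response element in HeLa cells treated 5 hr at 37 C.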
A short description of assay [2]: qHTS assay to identify small molecule agonists of the endoplasmic reticulum stress response signaling pathway - cell viability counter screen (AID 1159517). Further: nearly all actives have a fitted effect of over 50% in size. Further: potency means the concentration at half of the fitted maximal effect. In short, it runs like this: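 Cytotoxicity of test compounds toward ESRE-bla HeLa cells was assessed after 5 hr exposure. The luminescent CellTiter-Glo signal was measured 30 min after reagent addition.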
Background: Quantitative high-throughput screening tests each substance at several concentrations.

For assay [3], the target named is Nuclear receptor ROR-gamma (Homo sapiens) (UniProt P51449). Put plainly: qHTS assay to identify small molecule antagonists of the retinoid-related orphan receptor gamma (ROR-gamma) signaling pathway (AID 1159521; active means well fitted curve in the direction sought with a large enough effect in the repeat runs; an effect the other way counts as inactive or inconclusive; further: nearly all actives have a fitted effect of over 50% in size; further: potency means the concentration at half of the fitted maximal effect). In a few lines: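 Test compounds were applied to Tet-on RORγ CHO cells 2 h ahead of doxycycline hyclate (1 uM final). Luciferase reporter activity was quantified by luminescence after 16 h at 37 C and 5% CO2.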

Assay [4] in a line: qHTS assay to identify small molecule agonists of the AP-1 signaling pathway - cell viability counter screen (AID 1159525). Further: nearly all actives have a fitted effect of over 55% in size. Further: potency means the concentration at half of the fitted maximal effect. In a few lines:
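Each titration point was normalised to DMSO and tetra n-octyl ammonium bromide controls. The read was Cell Titer Glo luminescence after 30 min at RT, following 5 h compound exposure of ME-180 AP-1-bla cells at 37 °C.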

Assay [5] can be described thus: qHTS assay to identify small molecule agonists of the AP-1 signaling pathway (AID 1159526). Further: potency means the concentration at half of the fitted maximal effect. On activation: on the % scale 0 is the no-effect control and ±100 the full control effect.
Assay [6] addresses Retinoic acid receptor RXR-alpha (Homo sapiens) (UniProt P19793). Put plainly: qHTS assay to identify small molecule agonists of the RXR signaling pathway (AID 1159527). Further: nearly all actives have a fitted effect of over 35% in size. Further: potency means the concentration at half of the fitted maximal effect. On activation: on the % scale 0 is the no-effect control and ±100 the full control effect. In a few lines:
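Using 9-cis retinoic acid as the reference agonist, chemicals were tested in HEK 293T cells […] for 16 hr; substrate loading lasted 2 hr at room temperature.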

Assay [7] in a line: qHTS assay to identify small molecule antagonists of the retinoid acid receptor (RAR) signaling pathway - cell viability counter screen (AID 1159551; active means well fitted curve in the direction sought with a large enough effect in the repeat runs; an effect the other way counts as inactive or inconclusive; further: nearly all actives have a fitted effect of over 35% in size; further: potency means the concentration at half of the fitted maximal effect). In short, it runs like this: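 In this counter screen, the RARE-luciferase line C3RL4 was exposed for 6 h at 37 C and 5% CO2 to compounds with retinol at 1 uM final. Cellular ATP, read by luminescence, served as the viability measure.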

A short description of assay [8]: qHTS assay to identify small molecule antagonists of the retinoid-related orphan receptor gamma (ROR-gamma) signaling pathway - cell viability counter screen (AID 1159520; active means well fitted curve in the direction sought with a large enough effect in the repeat runs; an effect the other way counts as inactive or inconclusive; further: on the % scale 0 is the no-effect control and ±100 the full control effect; nearly all actives have a fitted effect of over 50% in size). In short, it runs like this:
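Tet-on ROR gamma CHO cells (1,000/well) were plated 4 hr, given compounds in DMSO for 2 hr at 37 C, then induced with 1 uM final doxycycline for 16 hr. Viability was read as ATP by CellTiter-Glo luminescence after 30 min.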

A short description of assay [9]: qHTS assay to identify small molecule agonists of the RXR signaling pathway - cell viability counter screen (AID 1159529; active means well fitted curve in the direction sought with a large enough effect in the repeat runs; an effect the other way counts as inactive or inconclusive; further: nearly all actives have a fitted effect of over 50% in size; further: potency means the concentration at half of the fitted maximal effect). In a few lines: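 Compounds dissolved in DMSO were pinned onto HEK 293T cells carrying a beta-lactamase reporter under RXR-alpha control and incubated 16 hr. Cytotoxicity was then quantified by CellTiter-Glo luminescence.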
Assay [10] in a line: qHTS assay to identify small molecule antagonists of the retinoic acid receptor (RAR) signaling pathway (AID 1159552; active means well fitted curve in the direction sought with a large enough effect in the repeat runs; an effect the other way counts as inactive or inconclusive; further: nearly all actives have a fitted effect of over 50% in size; further: potency means the concentration at half of the fitted maximal effect). In a few lines: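 Test chemicals and DMSO controls were pin-transferred onto C3RL4 cells a day after seeding; retinol (1 uM final) followed at once. Luminescent reporter output was quantified after 6 hr of co-incubation and 30 min with detection reagent.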

Molecules are shown by their SMILES. “And” between values parts separate entries of the source, which are not always exact repeats. Identical values can stand only once. Records with an inconclusive call do not appear. Where a structure was tested more than once in an assay, its records may differ in their call. The source made the active and inactive calls. Unless noted, the call rests on the fitted dose curve.

Retinoic acid receptor RXR-alpha (Homo sapiens), sequence (P19793 whole entry, looked up): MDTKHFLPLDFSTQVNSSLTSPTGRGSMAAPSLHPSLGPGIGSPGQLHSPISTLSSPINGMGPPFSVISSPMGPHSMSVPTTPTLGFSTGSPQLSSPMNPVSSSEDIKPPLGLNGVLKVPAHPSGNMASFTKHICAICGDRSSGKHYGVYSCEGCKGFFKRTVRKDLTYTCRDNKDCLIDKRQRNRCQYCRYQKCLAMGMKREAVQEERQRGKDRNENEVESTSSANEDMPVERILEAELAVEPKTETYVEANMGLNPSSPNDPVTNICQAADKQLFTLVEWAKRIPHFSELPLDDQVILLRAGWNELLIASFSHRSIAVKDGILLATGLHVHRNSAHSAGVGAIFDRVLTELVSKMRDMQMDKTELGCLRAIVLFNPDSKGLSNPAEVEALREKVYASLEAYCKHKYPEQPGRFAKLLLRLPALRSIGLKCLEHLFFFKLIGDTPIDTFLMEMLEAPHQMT

As to `Nc1ccc(Cl)cc1`, the result in [1] was inactive. Moreover, the Potency result in assay [2], in assay [3], in [4], in [5] and in assay [7] was “inactive” throughout. The Potency in assay [6] is 8.71 µM (active) and inactive.
Consider `COc1ccc(N)cc1`, for which the Potency result in assay [2], in [8], in assay [3], in [4], in assay [5] and in [6] was “inactive” each time. Also, the Potency entry in [9] and in [7] was “inactive” each time.
As to `CC(Cl)(Cl)C(=O)O`, the Potency result in assay [2], in [3], in assay [4], in assay [5], in assay [6] and in assay [7] was “inactive” throughout.
On to `Oc1ccccc1-c1ccccc1`, for which the Potency result in [2], in assay [3], in assay [4], in assay [5], in [6] and in [7] was “inactive” in each case.
As to `O=P1(N(CCCl)CCCl)NCCCO1` (centres undefined), the Potency entry in assay [2], in assay [3], in [4], in assay [5], in [6] and in assay [7] was “inactive” in each case.
On to `CC[N+](CC)(CC)CC`, for which the Potency entry in assay [2], in assay [3], in [4], in [5], in [6] and in assay [9] was “inactive” in each case. In assay [7], the Potency result was “inactive”.
For `O=c1nc(O)n(Cl)c(=O)n1Cl`, the Potency result in assay [2], in assay [3], in assay [4], in assay [5], in assay [6] and in assay [9] was “inactive” each time. Also, the Potency entry in [7] is “inactive”.
For `O=C(O)CC(O)(CC(=O)O)C(=O)O`, the Potency entry in assay [2], in [8], in [4], in [5], in assay [6] and in assay [7] was “inactive” in each case.
Regarding `CCCCn1cc[n+](C)c1C`, the Potency result in assay [2], in assay [4], in assay [5], in assay [6] and in [7] was “inactive” each time.
Consider `O=[N+]([O-])O`, for which the Potency entry in assay [2], in assay [8], in [4], in [5] and in [7] was “inactive” throughout. For the same molecule, in assay [6], the Potency entry was “inactive and 21.9 µM (active)”.
For the molecule `CCC(=O)C(CC(C)N(C)C)(c1ccccc1)c1ccccc1` (centres undefined), the Potency result in assay [2], in assay [4], in [5], in [7] and in [10] was “inactive” in each case. Further, the results for the Potency in [3] and in assay [9] were 48.8 µM (active) and 43.8 µM (active), respectively.
As to `Nc1ccc(-c2ccc(N)c(Cl)c2)cc1Cl`, the Potency entry in [2], in assay [4], in assay [5], in [6] and in [7] was “inactive” throughout. For the same molecule, the Potency in [3] was 68.6 µM (active).
For `CCCCCCCCCCn1cc[n+](C)c1`, the Potency entry in [8], in assay [4], in assay [5], in [9] and in assay [7] was “inactive” throughout. Moreover, the Potency in assay [3] was 7.73 µM (active) [middle of 5 runs].
In the case of `CCC[N+]1(C)CCCC1`, the Potency entry in assay [2], in assay [3], in assay [4], in [5], in assay [6] and in assay [7] was “inactive” in each case.
As for `COc1ccccc1N`, the Potency result in assay [2], in [3], in [4], in assay [5], in assay [6] and in [9] was “inactive” throughout. The Potency result in assay [7] and in [10] was “inactive” in each case.
In the case of `O=S(=O)(O)O`, the Potency entry in assay [2], in assay [4], in assay [5], in assay [6], in assay [9] and in [7] was “inactive” in each case.
For `O=C(O)CCl`, the Potency result in [2], in [3], in assay [4], in [5], in assay [6] and in assay [7] was “inactive” throughout. The Potency result in assay [10] is “inactive”.
For the molecule `CCCCn1cc[n+](C)c1`, the Potency entry in assay [2], in assay [4], in assay [5], in assay [6] and in assay [7] was “inactive” in each case.
With `CCCC[n+]1ccc(C)cc1`, the Potency result in assay [2], in assay [6] and in [7] was “inactive” throughout. For the same molecule, the Potency entry in assay [4] is “inactive and 48.7 µM (active)”; in assay [5], 13.8 µM (active) and inactive.
Regarding `CCOP(=S)(OCC)Oc1ccc2c(C)c(Cl)c(=O)oc2c1`, the Potency entry in [2], in assay [3], in assay [4], in assay [5], in [9] and in [7] was “inactive” each time. Besides, the Potency entry in assay [10] is “inactive”.
Regarding `O=c1[nH]c(=O)n(Cl)c(=O)n1Cl`, the Potency entry in assay [2], in assay [3], in [4], in assay [5], in assay [6] and in assay [9] was “inactive” each time. Besides, the Potency entry in assay [7] was “inactive”.
`CCCC[N+]1(C)CCCCC1`: the Potency result in assay [2], in [3], in [4], in assay [5], in assay [6] and in [7] was “inactive” in each case.
Regarding `N#CS`, the Potency entry in assay [2], in assay [4], in assay [5], in assay [6], in assay [9] and in assay [7] was “inactive” throughout.
As to `O=C(O)c1ccccc1O`, the Potency entry in [2], in [8], in assay [4], in assay [5], in assay [6] and in assay [9] was “inactive” in each case. Besides, the Potency entry in [7] was “inactive”.
As for `COP(=O)(OC)OC=C(Cl)Cl`, the Potency entry in assay [2], in assay [3], in assay [4], in assay [5], in [6] and in assay [7] was “inactive” each time.
For the molecule `Cc1cc(-c2ccc(N)c(C)c2)ccc1N`, the Potency entry in assay [2], in assay [3], in assay [4], in assay [5], in assay [6] and in [9] was “inactive” each time. For the same molecule, the Potency entry in assay [7] and in assay [10] was “inactive” each time.
`OCCOc1ccccc1`: the Potency entry in assay [2], in assay [3], in [4], in [5], in assay [6] and in assay [7] was “inactive” each time. Also, in [10], the Potency result is “inactive”.
On to `CC(=O)O`, for which the Potency result in [2], in assay [8], in assay [4], in assay [5], in assay [6] and in assay [7] was “inactive” throughout.
With `CC(=O)[O][Hg][c]1ccccc1`, the Potency in [2] is 485 nM (active) and 692 nM (active) and 2.13 µM (active); in [3], 429 nM (active) and 545 nM (active) and 750 nM (active); in [4], 1.37 µM (active) and 2.45 µM (active) and 4.25 µM (active); in assay [9], 1.72 µM (active) and 1.95 µM (active) and 2.39 µM (active); in assay [7], 5.4 µM (active) and 13.7 µM (active) and 16.8 µM (active); in assay [10] it was 1.92 µM (active) and 1.54 µM (active) and 2.11 µM (active).
As for `Cc1cc(Cl)ccc1N`, the Potency result in assay [2], in [3], in assay [4], in assay [5], in assay [6] and in [7] was “inactive” throughout. Also, the Potency entry in assay [10] is “inactive”.
As to `CCCC[n+]1ccccc1C`, the Potency entry in assay [2], in assay [3], in assay [4], in [5], in [6] and in assay [7] was “inactive” each time.
With `C[N+](C)(C)Cc1ccccc1`, the Potency entry in assay [2], in [3], in [4], in assay [5], in [6] and in assay [7] was “inactive” each time.
Regarding `O=C(O)c1nc(Cl)ccc1Cl`, the Potency entry in assay [2], in [3], in assay [4], in assay [5], in assay [6] and in [7] was “inactive” each time.
For `CCCC[n+]1cccc(C)c1`, the Potency result in assay [2], in [3], in assay [4], in assay [5], in [6] and in [7] was “inactive” each time.
With `CNC`, the Potency result in assay [2], in assay [3], in assay [4], in assay [5], in assay [6] and in assay [9] was “inactive” in each case. In addition, the Potency entry in assay [7] is “inactive”.

The values are drawn from PubChem BioAssay (Tox21).
